PubChem BioAssay (NCI)
Compounds without any hit were thinned out: in the full panel of roughly 79,000, 15% have a hit. Values without a mark were called inactive. The source made the active and inactive calls. Cut-off read from the data, not from the text of the source: active = growth inhibition above about 70%; inactive = the rest.

Tests used:
[1] = NCI Yeast Anticancer Drug Screen. Data for the rad50 strain (AID 155);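 note: 0% = growth of vehicle-only cultures of the same strain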; conditions: S. cerevisiae rad50 strain growth inhibition; at 50.0 µM; hits give high values
Procedure, shortened: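 DNA repair mutant yeast, compound exposure, growth read-out; inhibition is taken relative to vehicle.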

[2] = NCI Yeast Anticancer Drug Screen. Data for the mec2-1 strain (AID 157); conditions: S. cerevisiae mec2-1 strain, at 50.0 µM, hits give high values
Procedure, shortened: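 mec2-1 yeast strain, carrying an alteration in DNA damage repair or cell cycle control, was exposed to compounds; growth inhibition was measured relative to vehicle-treated controls.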

[3] = NCI Yeast Anticancer Drug Screen. Data for the sgs1 mgt1 strain (AID 161);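 note: 0% = growth of cultures given vehicle only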; conditions: S. cerevisiae sgs1 mgt1 strain, at 50.0 µM, hits give high values
Procedure, shortened: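 Percent growth inhibition was derived by comparing compound-exposed mutant yeast with vehicle-exposed cultures. The strain carries alterations in DNA damage repair.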

[4] = NCI Yeast Anticancer Drug Screen. Data for the cln2 rad14 strain (AID 165);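 note: 0% = growth equal to vehicle treated cultures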; conditions: S. cerevisiae cln2 rad14 strain, at 50.0 µM, hits give high values
Procedure, shortened: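 Yeast carrying cln2 and rad14 alterations (cell cycle control and DNA damage repair) were exposed to compounds. Growth inhibition was measured against vehicle-treated controls.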

[5] = NCI Yeast Anticancer Drug Screen. Data for the bub3 strain (AID 167); conditions: S. cerevisiae bub3 mutant strain, at 50.0 µM, hits give high values
Procedure, shortened: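 In this screen, a yeast mutant lacking normal mitotic checkpoint function is challenged with compound. Relative growth versus vehicle gives the inhibition value.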

[6] = NCI Yeast Anticancer Drug Screen. Data for the mlh1 rad18 strain (AID 175); conditions: S. cerevisiae mlh1 rad18 strain growth inhibition; at 50.0 µM; hits give high values
Procedure, shortened: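 Growth inhibition of the yeast strain was measured after compound exposure and expressed relative to vehicle-treated controls. The strain carries defined defects in DNA damage repair.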

Structure (SMILES) | growth inhibition [1] | growth inhibition [2] | growth inhibition [3] | growth inhibition [4] | growth inhibition [5] | growth inhibition [6]
O=C(CCCCCCCCC(=O)OCC1OC(n2cnc3c(=O)[nH]cnc32)C(O)C1O)OCC1OC(n2cnc3c(=O)[nH]cnc32)C(O)C1O (stereo unspecified) | -47.5% | -44.7% | -42.3% | -8.3% | -22.9% | -35.3%
COc1ccc2nc(-c3ccc(F)cc3)cc(C(=O)O)c2c1 | -4.6% | -14.7% | 9.75% | 16.9% | 10.2% | 17.1%
COC(=O)C1OC(n2ccc(=O)[nH]c2=O)C(OC(C)=O)C(OC(C)=O)C1OC(C)=O (stereo unspecified) | 2.2% | -3.4% | -1.3% | -9.55% | 1.45% | 6.6%
CSc1ccc(NC(=O)c2ccc(C(=O)Nc3ccc(SC)cc3)cc2)cc1 | -17.5% | -10.7% | -12.6% | -14.9% | – | -26.7%
COc1ccc2c(c1OC)CN1CCc3cc4c(cc3C1=C2)OCO4 | 15.9% | -3.95% | -9.95% | 2.35% | 8.15% | 12.9%
CC(=O)Nc1c(C)cc(S(=O)(=O)O)cc1C | 6.25% | -0.1% | -8.65% | -58.7% | – | -18.5%
CC(=O)Oc1ccc(C2CC(=O)N(CCN(C)C)C2=O)cc1 (stereo unspecified) | 0.2% | 30.2% | -0.5% | -6.35% | – | -2.1%
CCOC(=O)CC[C@H](NC(=O)c1nc[nH]c1[N+](=O)[O-])C(=O)OCC | -17.8% | -36% | -44.4% | 8.9% | – | -34.4%
Cc1cc(C(=O)C=[N+]=[N-])c(CN2C(=O)c3ccccc3C2=O)c(=O)n1C | -0.8% | -9.55% | -3.4% | 5.95% | – | 1.4%
COC(=O)c1ccc(/C=C2\Oc3ccccc3C2=O)cc1 | -54.1% | -62.2% | -39% | -8.5% | – | -44.5%
CC(=O)NCCN1CCN(C(C)=O)CC1 | 10.1% | 10.7% | -8.7% | -37% | – | -15.2%
O=C(/C=C/c1ccccc1)NCC(O)CO (stereo unspecified) | 7.1% | -2.95% | -3.65% | -0.3% | – | 11.7%
COc1ccc(N2C(=O)C(=O)C3(CCCCC3)C2=O)c2ccccc12 | -6.15% | -25.7% | -16% | 10.8% | – | 0.3%
Nc1nc(N)nc(-c2cc(Br)c(N)c(Br)c2)n1 | -2.55% | -7.45% | 0.95% | 34.6% | – | -8.25%
CCCN(C(=O)c1ccccc1)C(C#N)c1ccc(C(C#N)N(CCC)C(=O)c2ccccc2)cc1 (stereo unspecified) | 7% | 1.2% | -24.4% | -10.9% | – | -32.5%
Cc1cc(C)n(C2=NCCN2)n1 | -26.1% | -33.7% | -14.1% | -33.2% | – | -17.6%
CCc1nc2c(c(=O)n(C)c(=O)n2C)n1C | -2.65% | -4.15% | -8.45% | -3.85% | – | -7.5%
Cc1cc(N(CCC#N)CCC#N)ccc1N=Nc1ccc(C(=O)O)cc1 | -30.9% | -34.6% | -13.7% | -1.15% | – | -25%
OC1C2CCC(C2)C1CN1CCOCC1 (stereo unspecified) | -6% | -3.35% | -8.1% | 1.85% | – | 1.7%
CN1C(=O)CC2(C)c3cc(O)cc(Br)c3N(C)C12 (stereo unspecified) | 6.6% | -10.5% | 8.45% | 10.5% | – | 17.7%

Structure (SMILES) | growth inhibition [1] | growth inhibition [2] | growth inhibition [3] | growth inhibition [4] | growth inhibition [5] | growth inhibition [6]
CCN(C)C(=O)NC(C)=O | 2.65% | 11.1% | -17.9% | -14% | – | 15%
Cc1cc(N(C)c2ccccc2)nc(N(C)c2ccccc2)n1 | -24.4% | -16.6% | -6.05% | -14.6% | – | -61.5%
Cn1ccnc1Sc1ccccn1 | -8.7% | 30.1% | 1.7% | 21.9% | – | 6.15%
CCOC(=O)NC(C(N)=O)C(N)=O | -0.3% | 15.8% | -1.6% | -44% | – | -2.45%
COc1cc(C(c2c(O)c3ccccc3oc2=O)N2CCCC2)cc(OC)c1OC (stereo unspecified) | -1.2% | 5% | 7.05% | 4.05% | – | 2.7%
Cc1nc(Cl)c(Cl)c(Cl)n1 | 5% | -7.9% | -0.6% | 5.55% | – | -5.2%
O=C(c1cccs1)c1ccc2ccccc2c1C(=O)O | -6.95% | -11% | -0.85% | 3.9% | – | 4.7%
COc1ccc(/C=C2\NC(=O)NC2=O)cc1Br | 11.8% | 10.4% | 2.65% | 7% | – | 8.5%
COC(=O)C(CC(=O)c1ccc2ccccc2c1)OC (stereo unspecified) | -1.85% | -9.1% | 7.2% | -76.7% | – | -9.55%
CNC(=S)NNc1ncnc2c1ncn2-c1ccc(C)cc1 | -30.4% | 6.3% | 5.45% | 29.7% | – | 4.25%
COc1ccc([C@@]23Oc4cc(OC)cc(OC)c4[C@]2(O)[C@H](O)[C@H](C(=O)N(C)C)[C@H]3c2ccccc2)cc1 | 91.8% (active) | 93.5% (active) | 92.8% (active) | 91.5% (active) | – | 91.1% (active)
Cc1ccc2nc(NS(=O)(=O)c3cc(C)c(Cl)cc3S)[nH]c2c1 | 9.35% | 4.35% | 9.1% | 8.25% | – | 39.9%
O=c1oc2ccccc2c(O)c1C(c1ccc2c(c1)OCO2)N1CCCC1 (stereo unspecified) | 7.4% | 36.7% | 19.9% | 15.3% | – | 22.9%
O=C(NC(=S)c1ccccc1)Nc1ccccc1 | 2.1% | 37.5% | 6.85% | -8.85% | – | 18.9%
CCOC(=O)NC1OC(C(N)=O)C(O)C(O)C1O (stereo unspecified) | 2.25% | -5.7% | 3.4% | -33.3% | – | 1.4%
O=C1C2C3C=CC(O3)C2C(=O)N1N=C1CCCCC1 (stereo unspecified) | 10.4% | 13.2% | 14.2% | 8.65% | – | 19.4%
CS(=O)(=O)OC1CCCS(=O)(=O)c2ccccc21 (stereo unspecified) | -12.9% | -12.8% | 3.65% | -46.9% | – | -6.45%
CCCCCOc1ccc(/C=C\C(=O)O)cc1 | 11.3% | 2.55% | -11.2% | -6.75% | -18.4% | -6.35%
CCCCCCCCCCCCCCOc1ccc(Sc2ccc([N+](=O)[O-])cc2)cc1 | 40.8% | -0.1% | 46% | -5% | – | 26.8%
O=S(=O)(c1ccc(Nc2nnc(-c3ccccc3)s2)cc1)N1CCCCC1 | -4% | 12.8% | 42.3% | -23.1% | 40.9% | 5.65%
